# Reference: PubChem BioAssay (Tox21)
# Records with an inconclusive call do not appear. Values without a mark were called inactive. Activity calls are given as the source filed them. The call rests on the fitted dose curve; in most records, active means well fitted inhibition curve with a large enough effect in the signal ratio in the repeat runs (not every such curve was filed as active); inconclusive means weak or mixed curves, or effect the other way; inactive means no such curve, though single readings can be large or run the other way; the % refers to the signal ratio. Positions of bridges follow the written chain, without caps; N, C: chain ends. Non-standard residues stand in square brackets, D forms with d. Residues, ends and D or L forms follow the SMILES beside them. Orn = NCCC[C@H](N)C(=O)O; Mpa = O=C(O)CCS
# Target: Androgen receptor (Homo sapiens) (UniProt P10275)
# Sequence (P10275 whole entry, looked up): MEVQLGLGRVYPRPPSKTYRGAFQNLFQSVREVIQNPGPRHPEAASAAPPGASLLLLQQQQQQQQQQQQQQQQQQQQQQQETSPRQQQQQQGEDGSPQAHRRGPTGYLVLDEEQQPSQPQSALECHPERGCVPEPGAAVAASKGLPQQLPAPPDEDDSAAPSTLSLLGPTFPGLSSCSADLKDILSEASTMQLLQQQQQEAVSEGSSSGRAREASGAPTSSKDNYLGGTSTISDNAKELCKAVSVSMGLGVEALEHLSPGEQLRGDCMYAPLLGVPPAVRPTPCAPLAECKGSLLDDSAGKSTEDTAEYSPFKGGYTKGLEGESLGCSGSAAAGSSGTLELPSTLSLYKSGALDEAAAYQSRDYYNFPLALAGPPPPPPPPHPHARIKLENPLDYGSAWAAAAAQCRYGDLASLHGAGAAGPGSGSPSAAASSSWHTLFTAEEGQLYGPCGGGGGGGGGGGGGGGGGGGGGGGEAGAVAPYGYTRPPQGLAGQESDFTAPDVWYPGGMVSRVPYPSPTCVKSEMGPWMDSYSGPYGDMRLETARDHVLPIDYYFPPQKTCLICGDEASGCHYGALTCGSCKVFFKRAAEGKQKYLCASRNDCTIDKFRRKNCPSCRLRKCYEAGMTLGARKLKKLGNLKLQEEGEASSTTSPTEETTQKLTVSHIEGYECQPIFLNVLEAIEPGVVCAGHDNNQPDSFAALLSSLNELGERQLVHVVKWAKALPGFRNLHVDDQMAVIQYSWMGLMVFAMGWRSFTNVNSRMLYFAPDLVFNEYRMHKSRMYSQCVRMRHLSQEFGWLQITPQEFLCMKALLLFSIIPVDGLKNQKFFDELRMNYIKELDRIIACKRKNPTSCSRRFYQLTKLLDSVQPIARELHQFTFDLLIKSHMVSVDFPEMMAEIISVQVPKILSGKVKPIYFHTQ
# Assay: qHTS assay to identify small molecule antagonists of the androgen receptor (AR) signaling pathway (AID 743035)
# Details: HEK293 AR-UAS-bla, R1881-stimulated, beta-lactamase FRET, 16 h; series mostly up to 58.5 µM; activity change, negative = inhibition: at the top concentration
# Excerpt: National Center for Advancing Translational Sciences [NCATS]
# NIH Chemical Genomics Center [NCGC]
# U.S. Environmental Protection Agency [EPA]
# National Institutes of Environmental Health Sciences [NIEHS]
# National Toxicology Program [NTP]
# U.S. Food and Drug Administration [FDA]
# Androgen receptor (AR), a nuclear hormone receptor, plays a critical role in AR-dependent prostate cancer and other androgen related diseases. Endocrine disrupting chemicals (EDCs) and their interactions with steroid hormone receptors like AR may cause disruption of normal endocrine function as well as interfere with metabolic homeostasis, reproduction, developmental and behavioral functions. To identify the compounds that inhibit AR signaling, GeneBLAzer AR-UAS-bla-GripTite cell line (Invitrogen, Carlsbad, CA, USA) containing a beta-lactamase reporter gene under control of an Upstream Activator Sequence (UAS) stably integrated into HEK293 cells was used to screen the Tox21 10K compound library.
# Tox21 Assay Protocol Summary:
# AR-bla cells were dispensed at 2,000 cells/5 uL of assay medium per well into black wall/clear-bottom 1536-well plates using a Multidrop Combi (ThermoFisher Scientific, Waltham, MA) dispenser. After the assay plates were incubated at a 37C and 5% CO2 for 4 hr, 23 nL of compounds dissolved in DMSO, positive controls or DMSO only was transferred to the assay plate by a Pintool station (Kalypsys, San Diego, CA), followed by addition of 1 uL of agonist (R1881) in culture medium using a Bioraptr Flying Reagent Dispenser (FRD) workstation (Beckman Coulter, Indianapolis, IN, USA). The plates were incubated at a 37C and 5% CO2 for 16 h. After 1 uL of LiveBLAzerTM B/G FRET substrate was added using a Bioraptr FRD, the plates were incubated at room temperature for 2 h and fluorescence intensity was measured by an Envision plate reader (PerkinElmer, Shelton, CT).
# On the % scale 0 is the no-effect control and ±100 the full control effect; potency means the concentration at half of the fitted maximal effect.
Compound,"activity change, negative = inhibition",Potency
O=C(O)c1cccc(/C=C2/C[C@@H]3[C@@H](/C=C/[C@@H](O)C4CCCCC4)[C@H](O)C[C@@H]3O2)c1,7.11%,
O=C(Cc1cccs1)N[C@@H]1C(=O)N2C(C(=O)[O-])=C(C[n+]3ccccc3)CS[C@H]12,4.19%,
C=C1C(=O)O[C@H]2[C@H]1CC/C(C)=C\CC[C@@]1(C)O[C@@H]21,,23.9 µM (active)
OC(CN1CCCCC1)c1cc(-c2ccccc2)on1 (stereo not given),0.485%,
Cc1cc(O)c2c(c1)O[C@@]1(C)CC[C@H]3C(C)(C)CCCC34CO[C@@H]2[C@H]41 (stereo not given in full),,23.9 µM (active)
COc1ccc2c(=O)c(C)c(-c3ccccc3)oc2c1CN(C)C,7.62%,
CCCCCCCCCCCCCCCC(=O)OC[C@@H](COP(=O)([O-])OCC[N+](C)(C)C)OC(=O)CCCCCCCCCCCCCCC,8.22%,
CC(=O)Nc1ccc(OC(=O)c2ccccc2O)cc1,-16.1%,
CC[C@H]1NC(=O)[C@@H](NC(=O)c2ncccc2O)[C@@H](C)OC(=O)[C@H](c2ccccc2)NC(=O)[C@@H]2CC(=O)CCN2C(=O)[C@H](Cc2ccccc2)N(C)C(=O)[C@@H]2CCCN2C1=O,-1.13%,
O=C(O)c1c(Cl)c(Cl)c(Cl)c(Cl)c1-c1c2cc(I)c(=O)c(I)c-2oc2c(I)c(O)c(I)cc12,18.3%,
O=C(O)c1ccc(NC(=O)[C@H](Cc2ccc(O)cc2)NC(=O)c2ccccc2)cc1,-16.8%,
CC(=O)O[C@H]1CC[C@@]2(C)C(=CC[C@@H]3[C@@H]2CC[C@]2(C)C(c4cccnc4)=CC[C@@H]32)C1,-0.281%,
CC1(C)S[C@@H]2[C@H](NC(=O)[C@H](NC(=O)N3CCN(S(C)(=O)=O)C3=O)c3ccccc3)C(=O)N2[C@H]1C(=O)O,30.4%,
CCc1ccc(S(=O)(=O)O)cc1,0.0419%,
O=C(O)c1nc(=O)[nH]c(=O)[nH]1,1.35%,
CC(=O)O[C@H]1C(=O)[C@@]2(C)[C@H]([C@H](OC(=O)c3ccccc3)[C@]3(O)C[C@H](OC(=O)[C@H](O)[C@@H](NC(=O)c4ccccc4)c4ccccc4)C(C)=C1C3(C)C)[C@]1(OC(C)=O)CO[C@@H]1C[C@@H]2O,,0.0169 µM (active)
Cc1cccc(C)c1NC(=O)NC1=CCCN1C,-19.8%,
COc1cc2c(cc1OC)[C@@H](c1ccccc1)CN(C)CC2,-2.7%,
OCCN1CCN(CC/C=C2/c3ccccc3Sc3ccc(Cl)cc32)CC1,0.812% [at 27 µM],
CCOC(=O)COc1ccc2c(C)c(CCN(CC)CC)c(=O)oc2c1,0.35%,

Compound,"activity change, negative = inhibition",Potency
CCCCCCCCCCCCCCCCCC(=O)OC[C@@H](O)[C@H]1OC[C@H](O)[C@H]1O,19.1%,
CO[C@H]1C[C@H](O[C@H]2[C@H](C)[C@@H](O[C@@H]3O[C@H](C)C[C@H](N(C)C)[C@H]3OC(C)=O)[C@@H](C)C[C@]3(CO3)C(=O)[C@H](C)[C@@H](OC(C)=O)[C@@H](C)[C@@H](C)OC(=O)[C@@H]2C)O[C@@H](C)[C@@H]1OC(C)=O,8.84% [at 27 µM],
C=C[C@]1(C)C[C@@H](OC(=O)CSC(C)(C)CNC(=O)[C@H](N)C(C)C)[C@]2(C)[C@H](C)CC[C@]3(CCC(=O)[C@H]32)[C@@H](C)[C@@H]1O,,23.9 µM (active)
C[C@@H]1C[C@H]2C3C[C@H](F)C4=CC(=O)C=CC4(C)[C@@]3(F)[C@@H](O)CC2(C)[C@@]1(O)C(=O)COC(=O)C(C)(C)C (stereo not given in full),-19.4%,
C[N@+]12CCCC[C@@H]1CCC(=C(c1cccs1)c1cccs1)C2,-18.1%,
[O]=[Bi][O][Bi]=[O],-6.35%,
N[C@@H](C(=O)N[C@@H]1C(=O)N2C(C(=O)O)=C(CSc3cn[nH]n3)CS[C@H]12)c1ccc(O)cc1,1.31%,
CCC(c1ccccc1)c1noc(CCN(CC)CC)n1 (stereo not given),-4.98%,
CN(C)c1ccc(C(=C2C=CC(=[N+](C)C)C=C2)c2c(O)c(S(=O)(=O)[O-])cc3cc(S(=O)(=O)O)ccc23)cc1,-23.5%,
Cc1ncc(C[n+]2csc(CCOP(=O)(O)OP(=O)(O)O)c2C)c(N)n1,-0.912%,
OCC(O)COc1ccc(Cl)cc1 (stereo not given),-11.2%,
C=CC[C@@H]1/C=C(\C)C[C@H](C)C[C@H](OC)[C@H]2O[C@@](O)(C(=O)C(=O)N3CCCC[C@H]3C(=O)O[C@H](/C(C)=C/[C@@H]3CC[C@@H](O)[C@H](OC)C3)[C@H](C)[C@@H](O)CC1=O)[C@H](C)C[C@@H]2OC,,16.9 µM (active)
Oc1cc(O)cc(O)c1,5.9%,
Nc1c(Br)cc(Br)cc1CNC1CCC(O)CC1 (stereo not given),-0.419%,
CC1(C)S[C@@H]2[C@H](NC(=O)C(C(=O)Oc3ccc4c(c3)CCC4)c3ccccc3)C(=O)N2[C@H]1C(=O)O (stereo not given in full),5.17%,
CC[N+](C)(C)Cc1ccccc1Br,6.35% [at 27 µM],
CC(C)CCCC(C)NC(C)C (stereo not given),-1.83%,
CCOc1ccc(C[C@H]2NC(=O)CCSSC[C@@H](C(=O)N3CCC[C@H]3C(=O)N[C@@H](CCCN)C(=O)NCC(N)=O)NC(=O)[C@H](CC(N)=O)NC(=O)[C@H]([C@@H](C)O)NC(=O)[C@H]([C@@H](C)CC)NC2=O)cc1 ([Mpa][dY](Et)ITNCP[Orn]G-NH2; disulfide 1-6),-1.79%,
CS(=O)(=O)OCC(O)C(O)COS(C)(=O)=O (stereo not given),6.7%,
O=C[C@H](O)[C@@H](O)[C@H](O[C@H]1O[C@H](CO)[C@@H](O[C@H]2O[C@H](CO)[C@@H](O)[C@H](O)[C@H]2O)[C@H](O)[C@H]1O)[C@H](O)CO,-5.55%,
